Data on 72 molecules can be found in the antibiotic and cytotoxicity screens of Wong et al. (2023).

Structures are written as SMILES. In all, about 39,000 compounds went through this assay and about 1,500 (3.8%) were called active. For the sample, actives were picked, then their nearest neighbours and some compounds at random.

For this experiment, the system named is HSkMC (human skeletal muscle cells). The experiment in a line: cytotoxicity call (relative viability < 0.9). As to conditions: 10 µM.
In the case of `COc1ccc2c3c(n(c2c1)C)[C@@H](CO)N(C[C@]13CN(C1)C(=O)c1ccncc1)C(=O)C1CCOCC1`, the cytotoxicity call is “inactive”.

As to `CC(C)NC(=O)Nc1ccc2c(c1)C(=O)N([C@H](C)CO)C[C@@H](C)[C@@H](CN(C)C(=O)NC1CCCCC1)O2`, the cytotoxicity call is “inactive”.

As for `COc1ccc(NC(=O)N(C)C[C@@H]2Oc3ccc(NC(=O)Nc4ccc(C(F)(F)F)cc4)cc3CC(=O)N([C@@H](C)CO)C[C@@H]2C)cc1`, the cytotoxicity call was “inactive”.

As for `C[C@@H]1CN([C@H](C)CO)C(=O)c2cccc(NC(=O)Nc3ccc(C(F)(F)F)cc3)c2O[C@@H]1CN(C)S(=O)(=O)c1ccc(Cl)cc1`, the cytotoxicity call was “inactive”.

For the molecule `COc1ccc(NC(=O)N(C)C[C@H]2Oc3c(NC(=O)C4CC4)cccc3C(=O)N([C@H](C)CO)C[C@H]2C)cc1`, the cytotoxicity call is “inactive”.

On to `CC1(C)CCC(c2ccc(Cl)cc2)=C(CN2CCN(c3ccc(C(=O)NS(=O)(=O)c4ccc(N[C@H](CCN5CCOCC5)CSc5ccccc5)c(S(=O)(=O)C(F)(F)F)c4)cc3)CC2)C1`, for which the cytotoxicity call was “active”.

For `CN(C)Cc1cn(CC[C@H]2CC[C@@H](NC(=O)Cc3cccnc3)[C@H](CO)O2)nn1`, the cytotoxicity call is “inactive”.

In the case of `C[C@@H]1CN([C@@H](C)CO)C(=O)c2cc(NC(=O)Cc3ccccc3)ccc2O[C@H]1CN(C)Cc1ccc(Oc2ccccc2)cc1`, the cytotoxicity call is “inactive”.

As to `Cc1noc(C)c1NC(=O)Nc1cccc2c1O[C@@H](CN(C)S(=O)(=O)c1ccccc1)[C@H](C)CN([C@@H](C)CO)C2=O`, the cytotoxicity call was “inactive”.

As for `COc1ccc2c3c([nH]c2c1)[C@H](CO)N(C[C@]13CCN(CC1)C(=O)Nc1cccc(c1)F)C(=O)c1ccc(cc1)F`, the cytotoxicity call was “inactive”.

Take `C[C@H]1CN([C@@H](C)CO)C(=O)c2cc(NC(=O)Nc3cccc4ccccc34)ccc2O[C@@H]1CN(C)C(=O)NC1CCCCC1`: the cytotoxicity call was “inactive”.

For `C[C@H]1CN([C@@H](C)CO)S(=O)(=O)c2ccc(C3=CCCCC3)cc2O[C@H]1CN(C)S(=O)(=O)c1cn(C)cn1`, the cytotoxicity call was “inactive”.

Regarding `Cc1noc(C)c1NC(=O)N(C)C[C@H]1OCCCC[C@@H](C)Oc2ccc(NC(=O)C3CCCCC3)cc2C(=O)N([C@H](C)CO)C[C@@H]1C`, the cytotoxicity call was “inactive”.

As for `C[C@@H]1CN([C@H](C)CO)C(=O)c2cccc(NC(=O)c3cnccn3)c2O[C@@H]1CN(C)CC1CCCCC1`, the cytotoxicity call is “inactive”.

`C[C@@H]1CN([C@@H](C)CO)C(=O)c2c(c3ccccc3n2C)-c2ccccc2CO[C@H]1CN(C)Cc1ccccc1C(F)(F)F`: the cytotoxicity call is “active”.

On to `CC1COC2=C1C(=O)C(=O)c1c2ccc2c1CCCC2(C)C` (configuration not stated), for which the cytotoxicity call was “active”.

Take `COc1ccc2cc3[n+](cc2c1OC)CCc1cc2c(cc1-3)OCO2.[Cl-]`: the cytotoxicity call is “inactive”.

Regarding `Cc1noc(C)c1NC(=O)Nc1ccc2c(c1)C(=O)N([C@@H](C)CO)C[C@H](C)[C@H](CN(C)Cc1ccc(C(=O)O)cc1)OCCCC[C@@H](C)O2`, the cytotoxicity call was “inactive”.

As to `COc1ccc2c3c(n(c2c1)C)[C@@H](CO)N(C[C@]13CN(C1)C(=O)C)C(=O)CN1CCOCC1`, the cytotoxicity call is “inactive”.

For `CCN(CC)C(=O)[C@@H]1C[C@@H](N)CN1S(=O)(=O)N1CCCCCC1`, the cytotoxicity call is “inactive”.

Regarding `C[C@H]1CN([C@@H](C)CO)C(=O)c2cc(NS(=O)(=O)c3ccccc3)ccc2O[C@@H]1CN(C)Cc1ccc(Oc2ccccc2)cc1`, the cytotoxicity call was “inactive”.

On to `COc1ccc(S(=O)(=O)Nc2ccc3c(c2)OC[C@@H](C)N(C)C[C@@H](C)[C@H](OC)CN(C)C3=O)cc1`, for which the cytotoxicity call is “inactive”.

For `C[C@H]1CCCCO[C@@H](CN(C)C(=O)NC2CCCCC2)[C@@H](C)CN([C@@H](C)CO)C(=O)c2cc(NC(=O)Nc3ccc(F)cc3)ccc2O1`, the cytotoxicity call is “inactive”.

Take `O=C(C[C@H]1C[C@@H]2c3cc(NS(=O)(=O)c4ccc(F)cc4)ccc3O[C@@H]2[C@@H](CO)O1)N1CCOCC1`: the cytotoxicity call was “inactive”.

Regarding `C[C@@H]1CN([C@H](C)CO)C(=O)Cc2cc(NS(=O)(=O)c3cccs3)ccc2O[C@H]1CN(C)S(=O)(=O)c1ccc(F)cc1`, the cytotoxicity call was “inactive”.

On to `CC1(C)CC(=O)c2c(C(F)(F)F)nn(-c3ccc(C(N)=O)c(N[C@H]4CC[C@H](OC(=O)CN)CC4)c3)c2C1`, for which the cytotoxicity call is “active”.

Consider `NCc1ccc(C(=O)O)cc1`, for which the cytotoxicity call is “inactive”.

In the case of `C[C@@H]1CCCCO[C@H](CN(C)C(=O)c2ccccc2)[C@@H](C)CN([C@H](C)CO)C(=O)c2cc(NC(=O)C3CCCCC3)ccc2O1`, the cytotoxicity call is “inactive”.

As to `C[C@H]1O[C@@H](O[C@H]2[C@@H](O)[C@@H](O)[C@@H](O[C@H]3CC[C@]4(C)[C@H]5CC=C6[C@H]7CC(C)(C)[C@H]8C[C@]7(C(=O)O8)[C@@H](O)C[C@]6(C)[C@@]5(C)CC[C@H]4C3(C)C)O[C@@H]2CO)[C@@H](O)[C@@H](O[C@H]2OC[C@@H](O)[C@@H](O)[C@@H]2O)[C@@H]1O`, the cytotoxicity call was “inactive”.

As to `C=CCC[C@H](Cc1ccc(F)cc1)C(=O)OC[C@H](Cc1c[nH]c2ccccc12)NC(=O)[C@@H](CC=C)CC(=O)N[C@@H](CO)Cc1ccccc1`, the cytotoxicity call is “active”.

With `COc1ccc(NC(=O)Nc2cccc3c2O[C@H](CN(C)C(=O)Nc2cccc4ccccc24)[C@H](C)CN([C@H](C)CO)C3=O)cc1`, the cytotoxicity call is “inactive”.

For `C=CCOC(=O)[C@@H]1[C@@H]2C=C[C@]3(O2)[C@H](C(=O)N(CC=C)Cc2ccccc2)N(c2cccc(Cl)c2CO)C(=O)[C@@H]13`, the cytotoxicity call is “inactive”.

For the molecule `C[C@H]1CN([C@@H](C)CO)C(=O)Cc2cc(NC(=O)Nc3cccc4c3CCCC4)ccc2O[C@H]1CN(C)S(=O)(=O)c1ccc(Oc2ccccc2)cc1`, the cytotoxicity call is “inactive”.

`CCN1CCC[C@@H]1CN1CNC(=S)NC1`: the cytotoxicity call is “inactive”.

For `C[C@H](CO)N1C[C@H](C)[C@H](CN(C)Cc2ccc(C(F)(F)F)cc2)Oc2ccc(NC(=O)Nc3ccccc3)cc2CC1=O`, the cytotoxicity call is “active”.

As for `C[C@@H]1CN([C@H](C)CO)C(=O)c2cc(NS(=O)(=O)c3ccc(Cl)cc3)ccc2O[C@@H]1CN(C)Cc1ccc(-c2ccccc2)cc1`, the cytotoxicity call is “active”.

Take `C[C@@H]1CN([C@H](C)CO)C(=O)c2cc(NC(=O)CCCCCC(=O)Nc3ccccc3N)ccc2O[C@@H]1CN(C)C(=O)Nc1ccccc1`: the cytotoxicity call is “inactive”.

For the molecule `C[C@@H]1CCCCO[C@@H](CN(C)S(=O)(=O)c2ccccc2)[C@@H](C)CN([C@@H](C)CO)C(=O)c2cc(NC(=O)C3CCCCC3)ccc2O1`, the cytotoxicity call was “inactive”.

As to `CC(C)CC#Cc1ccc2c(c1)O[C@H](CN(C)C(=O)c1ccccn1)[C@@H](C)CN([C@H](C)CO)S2(=O)=O`, the cytotoxicity call was “inactive”.

For the molecule `C[C@@H]1CN([C@@H](C)CO)C(=O)c2cc(-c3cccc(C(=O)N(C)C)c3)cnc2O[C@@H]1CN(C)S(=O)(=O)c1cccc(F)c1`, the cytotoxicity call is “inactive”.

In the case of `COC(=O)[C@H](Cc1ccc(-n2cc(-c3cccc(/C=C/C(=O)NO)c3)nn2)cc1)N1CC2=C[C@H]([C@@H](O)Cc3ccccc3)n3c(=O)n(C)c(=O)n3[C@@H]2[C@@H](C2CC2)O1`, the cytotoxicity call is “inactive”.

For the molecule `COc1ccc(S(=O)(=O)Nc2ccc3c(c2)C(=O)N([C@H](C)CO)C[C@@H](C)[C@H](CN(C)Cc2ccc(C(F)(F)F)cc2)OCCCC[C@H](C)O3)cc1`, the cytotoxicity call is “inactive”.

Regarding `C[C@H](CO)N1C[C@H](C)[C@@H](CN(C)S(=O)(=O)c2cn(C)cn2)OCc2cn(nn2)CCCC1=O`, the cytotoxicity call is “inactive”.

Consider `C[C@@H]1CN([C@H](C)CO)C(=O)c2cc(NS(=O)(=O)c3ccc(Cl)cc3)ccc2O[C@@H](C)CCCCO[C@@H]1CN(C)C(=O)Cc1ccccc1`, for which the cytotoxicity call was “inactive”.

Consider `C[C@@H]1CN([C@H](C)CO)C(=O)c2c(c3ccccc3n2C)-c2ccccc2CO[C@H]1CN(C)C(=O)Nc1cccc(Cl)c1Cl`, for which the cytotoxicity call is “inactive”.

Regarding `CCCCCCCC/C=C\CCCCCCCC(N)=O`, the cytotoxicity call was “inactive”.

Turning to `CN1C(=O)c2cc(NC(=O)C3CCOCC3)ccc2OC[C@@H]2O[C@H](CC(=O)NCc3ccc4c(c3)OCO4)CC[C@@H]21`, the cytotoxicity call was “inactive”.

As to `CC1CCC2(OC1)OC1CC3C4CCC5CC(O)CCC5(C)C4CCC3(C)C1C2C` (configuration not stated), the cytotoxicity call is “inactive”.

Consider `COc1ccc(NC(=O)Nc2ccc3c(c2)CC(=O)N([C@@H](C)CO)C[C@@H](C)[C@H](CN(C)Cc2ccc(-c4ccccc4)cc2)O3)cc1`, for which the cytotoxicity call was “inactive”.

Take `C[C@@H]1CN([C@@H](C)CO)C(=O)Cc2cc(NC(=O)CCCCCC(=O)Nc3ccccc3N)ccc2O[C@@H]1CN(C)Cc1ccc(Oc2ccccc2)cc1`: the cytotoxicity call is “inactive”.

Regarding `C[C@H](CO)N1C[C@H](C)[C@H](CN(C)CC2CCCCC2)Oc2ccc(NC(=O)Nc3ccc(C(F)(F)F)cc3)cc2C1=O`, the cytotoxicity call was “active”.

As for `C[C@H](CO)N1C[C@H](C)[C@H](CN(C)C(=O)Cc2ccccc2)OCCCC[C@H](C)Oc2ccc(NC(=O)Nc3ccc4c(c3)OCO4)cc2C1=O`, the cytotoxicity call was “inactive”.

For `C[C@H](CO)N1C[C@H](C)[C@H](CN(C)C(=O)C2CCCCC2)OCCCC[C@H](C)Oc2ccc(NC(=O)Nc3ccc4c(c3)OCO4)cc2C1=O`, the cytotoxicity call is “inactive”.

For `COc1ccccc1CN(C)C[C@H]1OCc2ccccc2-c2c(n(C)c3ccccc23)C(=O)N([C@H](C)CO)C[C@H]1C`, the cytotoxicity call is “inactive”.

Consider `C[C@@H]1CN([C@@H](C)CO)S(=O)(=O)c2ccc(-c3cccnc3)cc2O[C@@H]1CN(C)C(=O)NC1CCCC1`, for which the cytotoxicity call was “inactive”.

As for `C=CCC[C@@H](Cc1ccc(F)cc1)C(=O)OC[C@H](Cc1c[nH]c2ccccc12)NC(=O)[C@@H](CC=C)CC(=O)N(CCO)Cc1ccccc1`, the cytotoxicity call was “inactive”.

`C[C@@H]1CN([C@H](C)CO)C(=O)c2cc(NC(=O)Nc3ccc(C(F)(F)F)cc3)ccc2O[C@H]1CN(C)S(=O)(=O)c1ccc(F)cc1`: the cytotoxicity call was “active”.

In the case of `C[C@H](CO)N1C[C@H](C)[C@H](CN(C)C(=O)Nc2ccc(F)cc2)Oc2ccc(NC(=O)Nc3cccc4ccccc34)cc2C1=O`, the cytotoxicity call is “inactive”.

With `C[C@H]1CN([C@@H](C)CO)C(=O)c2cc(NC(=O)C3CCCCC3)ccc2O[C@H]1CN(C)Cc1ccc(C(=O)Nc2ccccc2N)cc1`, the cytotoxicity call is “inactive”.

On to `CN1CCN(C(=O)C[C@H]2C[C@@H]3c4cc(NS(=O)(=O)c5ccc(F)cc5)ccc4O[C@@H]3[C@@H](CO)O2)CC1`, for which the cytotoxicity call was “inactive”.

Turning to `C[C@@H]1CN([C@@H](C)CO)C(=O)c2cccc(NC(=O)Nc3ccc4c(c3)OCO4)c2O[C@@H]1CN(C)Cc1ccc(Oc2ccccc2)cc1`, the cytotoxicity call was “inactive”.

In the case of `CCCN(C)C[C@H]1OCCCC[C@@H](C)Oc2ccc(NS(C)(=O)=O)cc2C(=O)N([C@H](C)CO)C[C@@H]1C`, the cytotoxicity call was “inactive”.

Consider `CC(C)CCCC(C)C1CCC2C3CC(=O)C4CC(O)CCC4(C)C3CCC12C` (stereo not drawn) [5alpha-CHOLESTAN-3beta-OL-6-ONE ], for which the cytotoxicity call is “inactive”.

In the case of `COc1ccc(-c2ccccn2)cc1`, the cytotoxicity call is “inactive”.

`Cc1ccc(S(=O)(=O)Nc2ccc3c(c2)C(=O)N([C@H](C)CO)C[C@@H](C)[C@H](CN(C)C(=O)Nc2cccc4ccccc24)OCCCC[C@H](C)O3)cc1`: the cytotoxicity call was “inactive”.

For the molecule `Cc1ccc(S(=O)(=O)Nc2ccc3c(c2)CC(=O)N([C@@H](C)CO)C[C@H](C)[C@H](CN(C)Cc2ccc(Oc4ccccc4)cc2)O3)cc1`, the cytotoxicity call is “active”.

`COc1ccc(S(=O)(=O)Nc2ccc3c(c2)C(=O)N([C@H](C)CO)C[C@@H](C)[C@H](CN(C)Cc2ccc(Cl)c(Cl)c2)O3)cc1`: the cytotoxicity call is “active”.

Turning to `COc1ccc(CNC(=O)[C@H](c2ccc(C)cc2)N(Cc2cccs2)C(=O)c2ccc3c(c2)OCCO3)cc1`, the cytotoxicity call was “active”.

With `COc1ccc(S(=O)(=O)N(C)C[C@@H]2Oc3ccc(NC(=O)Nc4c(C)noc4C)cc3CC(=O)N([C@@H](C)CO)C[C@H]2C)cc1`, the cytotoxicity call was “inactive”.

`Cc1ccc(S(=O)(=O)Nc2ccc3c(c2)C(=O)N([C@@H](C)CO)C[C@H](C)[C@@H](CN(C)Cc2ccc(Cl)c(Cl)c2)O3)cc1`: the cytotoxicity call was “active”.

Regarding `CCC(=O)N1C[C@]2(C1)CN([C@@H](CO)c1[nH]c3cc(ccc3c12)OC)S(=O)(=O)C`, the cytotoxicity call is “inactive”.

For `C[C@H]1CN([C@@H](C)CO)S(=O)(=O)c2ccc(-c3cccnc3)cc2O[C@@H]1CN(C)CC1CCOCC1`, the cytotoxicity call was “inactive”.
